# Laboratory results taken from PMC7862700, “An all-to-all approach to the identification of sequence-specific readers for epigenetic DNA modifications on cytosine”.
# Assays:
# Experiment in all cases: DAPPL (digital affinity profiling via proximity ligation, sequencing); 10 mM Tris-HCl pH 7.5, 50 mM NaCl, 1 mM DTT, 4% glycerol, room temperature, 30 min; GST-TFs on glutathione beads, 16-mer random dsDNA library, 0.1% formaldehyde crosslink after washing; high values mean tight binding
# Details in all cases: protein: recombinant; tags: N-terminal GST; dsDNA, one strand shown
# SPIC = target: T1, SPIC (Homo sapiens, UniProt Q8N5J4 1-248)
# T1 sequence: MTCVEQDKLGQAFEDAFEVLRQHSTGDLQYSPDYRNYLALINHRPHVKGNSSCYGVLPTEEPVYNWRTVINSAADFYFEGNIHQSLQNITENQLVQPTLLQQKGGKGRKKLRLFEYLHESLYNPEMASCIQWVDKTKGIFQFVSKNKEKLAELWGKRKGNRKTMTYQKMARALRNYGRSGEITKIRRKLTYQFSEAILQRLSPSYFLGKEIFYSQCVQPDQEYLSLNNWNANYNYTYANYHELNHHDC
# Procedure, shortened: (§1)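 Binding signal is each hexamer's read frequency for a factor divided by its frequency in the tag-only sample. The factors were GST-fused human transcription factors from yeast, captured on glutathione beads, DNA-barcoded and pooled with that sample. Pools were incubated with 200 nmole of a random double-stranded 16-mer DNA library in Tris/NaCl/DTT/glycerol buffer at room temperature for 30 min, then washed, crosslinked with 0.1% formaldehyde, proximity-ligated with BsaI/T4 ligase (1 h, 37 °C), PCR-amplified and sequenced on an Illumina NextSeq500.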
# ELK1 = target: T2, ELK1 (Homo sapiens, UniProt P19419 1-428)
# T2 sequence: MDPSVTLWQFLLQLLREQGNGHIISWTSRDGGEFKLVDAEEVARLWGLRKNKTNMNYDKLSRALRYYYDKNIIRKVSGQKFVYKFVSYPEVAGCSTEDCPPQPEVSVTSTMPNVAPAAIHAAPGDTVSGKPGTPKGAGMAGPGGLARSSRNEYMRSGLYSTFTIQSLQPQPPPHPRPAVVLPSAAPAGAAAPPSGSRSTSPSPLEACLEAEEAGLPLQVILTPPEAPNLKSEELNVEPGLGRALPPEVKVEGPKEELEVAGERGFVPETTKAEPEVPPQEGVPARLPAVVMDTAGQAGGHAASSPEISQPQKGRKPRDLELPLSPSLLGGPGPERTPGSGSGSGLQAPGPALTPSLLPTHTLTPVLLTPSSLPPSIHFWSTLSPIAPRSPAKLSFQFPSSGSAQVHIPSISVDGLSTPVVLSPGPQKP
# Procedure, shortened: as §1
# GABPA = target: T3, GABPA (Homo sapiens, UniProt Q06546 1-454)
# T3 sequence: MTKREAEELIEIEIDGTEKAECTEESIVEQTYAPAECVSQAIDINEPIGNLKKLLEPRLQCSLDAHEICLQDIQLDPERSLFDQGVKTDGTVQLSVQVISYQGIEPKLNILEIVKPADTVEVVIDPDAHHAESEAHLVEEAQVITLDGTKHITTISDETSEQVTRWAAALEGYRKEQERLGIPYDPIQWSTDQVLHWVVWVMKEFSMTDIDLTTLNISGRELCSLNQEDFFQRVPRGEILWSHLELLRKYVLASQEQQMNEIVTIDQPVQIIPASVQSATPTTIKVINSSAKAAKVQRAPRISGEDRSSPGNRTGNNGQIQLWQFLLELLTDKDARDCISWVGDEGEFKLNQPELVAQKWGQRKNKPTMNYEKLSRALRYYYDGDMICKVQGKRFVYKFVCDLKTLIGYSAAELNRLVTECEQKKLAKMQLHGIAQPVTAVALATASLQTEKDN
# Procedure, shortened: as §1
# SPI1 = SPI1 (Homo sapiens, UniProt P17947 1-270)
# Procedure, shortened: as §1
# ELK3 = target: T4, ELK3 (Homo sapiens, UniProt P41970 1-407)
# T4 sequence: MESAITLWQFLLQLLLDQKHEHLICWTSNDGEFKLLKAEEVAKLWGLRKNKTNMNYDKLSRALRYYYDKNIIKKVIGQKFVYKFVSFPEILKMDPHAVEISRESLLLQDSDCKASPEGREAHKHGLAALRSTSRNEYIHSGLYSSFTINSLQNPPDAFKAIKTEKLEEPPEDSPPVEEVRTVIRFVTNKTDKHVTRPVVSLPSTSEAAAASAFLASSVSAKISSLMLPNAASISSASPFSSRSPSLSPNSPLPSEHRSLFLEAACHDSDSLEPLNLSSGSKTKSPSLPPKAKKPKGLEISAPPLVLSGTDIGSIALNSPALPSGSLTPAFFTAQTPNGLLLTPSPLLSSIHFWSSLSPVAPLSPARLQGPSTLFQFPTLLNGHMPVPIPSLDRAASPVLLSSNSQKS
# Procedure, shortened: as §1
# ELF4 = ELF4 (Homo sapiens, UniProt Q99607 1-663)
# ELF4, sequence (Q99607 whole entry): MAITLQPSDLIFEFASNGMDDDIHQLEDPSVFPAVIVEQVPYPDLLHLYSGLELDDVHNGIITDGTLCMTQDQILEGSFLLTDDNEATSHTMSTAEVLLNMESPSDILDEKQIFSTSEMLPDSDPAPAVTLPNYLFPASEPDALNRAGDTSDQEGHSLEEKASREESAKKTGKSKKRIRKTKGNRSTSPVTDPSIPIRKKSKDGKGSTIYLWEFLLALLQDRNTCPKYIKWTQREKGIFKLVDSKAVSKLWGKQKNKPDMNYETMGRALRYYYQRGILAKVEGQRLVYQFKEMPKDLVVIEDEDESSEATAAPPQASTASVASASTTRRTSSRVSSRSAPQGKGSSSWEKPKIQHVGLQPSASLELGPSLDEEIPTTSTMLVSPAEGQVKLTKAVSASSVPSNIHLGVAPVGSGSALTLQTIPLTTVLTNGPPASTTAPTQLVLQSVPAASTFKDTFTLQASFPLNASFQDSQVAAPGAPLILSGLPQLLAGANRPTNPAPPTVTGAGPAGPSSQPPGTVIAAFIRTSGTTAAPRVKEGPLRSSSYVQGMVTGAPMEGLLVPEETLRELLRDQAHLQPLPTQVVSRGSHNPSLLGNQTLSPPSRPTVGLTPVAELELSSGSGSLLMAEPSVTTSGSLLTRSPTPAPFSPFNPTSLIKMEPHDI
# Procedure, shortened: as §1
# ETV2 = target: T5, ETV2 (Homo sapiens, UniProt O00321 1-342)
# T5 sequence: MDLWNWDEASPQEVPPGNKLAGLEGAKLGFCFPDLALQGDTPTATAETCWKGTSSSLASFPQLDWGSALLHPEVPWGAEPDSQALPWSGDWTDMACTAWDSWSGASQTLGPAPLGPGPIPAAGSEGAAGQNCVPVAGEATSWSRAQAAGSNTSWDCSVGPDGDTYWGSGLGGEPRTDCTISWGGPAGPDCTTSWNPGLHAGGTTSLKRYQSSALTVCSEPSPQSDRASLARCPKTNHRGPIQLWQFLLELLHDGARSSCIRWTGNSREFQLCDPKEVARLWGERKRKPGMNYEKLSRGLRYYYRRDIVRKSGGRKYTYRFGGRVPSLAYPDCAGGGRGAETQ
# Procedure, shortened: as §1
# ETV1 = ETV1 (Homo sapiens, UniProt P50549 1-477)
# ETV1, sequence (P50549 whole entry): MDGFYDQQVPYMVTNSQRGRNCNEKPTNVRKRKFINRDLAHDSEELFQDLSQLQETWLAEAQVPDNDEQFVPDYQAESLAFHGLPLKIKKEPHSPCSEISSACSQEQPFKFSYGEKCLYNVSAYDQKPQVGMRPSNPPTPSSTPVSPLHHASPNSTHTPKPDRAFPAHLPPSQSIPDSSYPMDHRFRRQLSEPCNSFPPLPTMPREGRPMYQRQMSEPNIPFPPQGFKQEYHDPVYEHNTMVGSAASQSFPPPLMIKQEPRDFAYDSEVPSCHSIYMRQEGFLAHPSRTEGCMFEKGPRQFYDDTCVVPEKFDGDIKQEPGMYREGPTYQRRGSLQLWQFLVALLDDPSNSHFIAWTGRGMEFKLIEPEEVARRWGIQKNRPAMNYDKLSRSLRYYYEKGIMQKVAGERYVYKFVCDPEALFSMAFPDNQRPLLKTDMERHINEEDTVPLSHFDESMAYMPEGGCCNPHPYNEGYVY
# Procedure, shortened: as §1
# ERF = target: T6, ERF (Homo sapiens, UniProt P50548 1-548)
# T6 sequence: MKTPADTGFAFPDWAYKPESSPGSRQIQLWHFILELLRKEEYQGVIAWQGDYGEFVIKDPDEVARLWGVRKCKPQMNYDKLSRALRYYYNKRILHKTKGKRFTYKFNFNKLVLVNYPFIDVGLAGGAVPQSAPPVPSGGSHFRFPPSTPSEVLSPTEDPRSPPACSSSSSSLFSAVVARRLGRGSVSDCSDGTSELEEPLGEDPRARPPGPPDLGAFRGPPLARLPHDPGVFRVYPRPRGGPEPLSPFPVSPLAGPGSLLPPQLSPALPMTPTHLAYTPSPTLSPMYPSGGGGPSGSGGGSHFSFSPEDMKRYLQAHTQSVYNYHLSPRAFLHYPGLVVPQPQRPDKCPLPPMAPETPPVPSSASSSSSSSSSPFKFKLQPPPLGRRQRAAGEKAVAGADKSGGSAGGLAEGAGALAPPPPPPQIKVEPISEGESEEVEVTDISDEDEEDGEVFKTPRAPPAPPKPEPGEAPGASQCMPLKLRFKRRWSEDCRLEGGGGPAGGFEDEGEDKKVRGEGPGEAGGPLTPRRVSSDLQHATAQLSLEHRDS
# Procedure, shortened: as §1
# ETS2 = target: T7, ETS2 (Homo sapiens, UniProt P15036 1-469)
# T7 sequence: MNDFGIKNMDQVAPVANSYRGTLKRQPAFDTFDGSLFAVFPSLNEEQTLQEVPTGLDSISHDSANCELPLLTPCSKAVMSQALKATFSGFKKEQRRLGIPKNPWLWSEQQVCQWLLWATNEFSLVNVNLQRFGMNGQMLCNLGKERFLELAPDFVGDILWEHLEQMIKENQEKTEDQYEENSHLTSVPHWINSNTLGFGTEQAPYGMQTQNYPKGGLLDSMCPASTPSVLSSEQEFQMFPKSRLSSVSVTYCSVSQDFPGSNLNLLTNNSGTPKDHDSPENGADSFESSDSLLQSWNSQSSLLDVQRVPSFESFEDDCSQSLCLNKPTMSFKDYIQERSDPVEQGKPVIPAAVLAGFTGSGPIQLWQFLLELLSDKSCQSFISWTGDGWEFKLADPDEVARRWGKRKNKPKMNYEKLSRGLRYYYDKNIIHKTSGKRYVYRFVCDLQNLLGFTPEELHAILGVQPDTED
# Procedure, shortened: as §1
# ETV7 = target: T8, ETV7 (Homo sapiens, UniProt Q9Y603 1-341)
# T8 sequence: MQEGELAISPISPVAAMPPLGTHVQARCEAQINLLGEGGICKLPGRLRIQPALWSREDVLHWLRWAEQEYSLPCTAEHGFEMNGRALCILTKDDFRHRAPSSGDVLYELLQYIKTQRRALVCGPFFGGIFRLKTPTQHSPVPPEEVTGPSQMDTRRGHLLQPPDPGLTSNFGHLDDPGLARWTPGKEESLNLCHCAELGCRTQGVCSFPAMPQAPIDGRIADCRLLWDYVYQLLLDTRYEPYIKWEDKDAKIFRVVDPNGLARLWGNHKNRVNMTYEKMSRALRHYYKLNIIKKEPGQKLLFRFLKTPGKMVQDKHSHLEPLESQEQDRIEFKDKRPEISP
# Procedure, shortened: as §1
# ELF5 = target: T9, ELF5 (Homo sapiens, UniProt Q9UKW6-2 1-255)
# T9 sequence: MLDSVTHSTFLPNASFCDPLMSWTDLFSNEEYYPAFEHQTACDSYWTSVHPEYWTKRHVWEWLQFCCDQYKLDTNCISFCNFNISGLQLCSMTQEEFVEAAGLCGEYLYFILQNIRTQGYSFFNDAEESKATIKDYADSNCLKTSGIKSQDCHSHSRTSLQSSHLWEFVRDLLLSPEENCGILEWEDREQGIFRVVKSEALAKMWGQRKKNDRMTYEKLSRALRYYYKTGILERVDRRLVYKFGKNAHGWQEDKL
# Procedure, shortened: as §1
# ETV3 = target: T10, ETV3 (Homo sapiens, UniProt P41162-2 1-143)
# T10 sequence: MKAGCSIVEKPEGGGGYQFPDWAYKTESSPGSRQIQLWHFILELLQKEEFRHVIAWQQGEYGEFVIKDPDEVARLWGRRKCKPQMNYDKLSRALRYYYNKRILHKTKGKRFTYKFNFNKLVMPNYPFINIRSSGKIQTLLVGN
# Procedure, shortened: as §1
# SPIB = SPIB (Homo sapiens, UniProt Q01892 1-262)
# SPIB, sequence (Q01892 whole entry): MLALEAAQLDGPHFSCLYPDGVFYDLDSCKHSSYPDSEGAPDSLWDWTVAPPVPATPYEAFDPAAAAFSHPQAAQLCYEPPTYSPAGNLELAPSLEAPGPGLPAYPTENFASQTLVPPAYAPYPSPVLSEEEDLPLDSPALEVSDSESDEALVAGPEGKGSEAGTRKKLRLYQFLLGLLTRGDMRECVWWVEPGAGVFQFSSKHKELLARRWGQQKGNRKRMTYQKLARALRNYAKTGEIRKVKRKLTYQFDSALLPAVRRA
# Procedure, shortened: as §1
# ELK4 = target: T11, ELK4 (Homo sapiens, UniProt P28324-2 1-405)
# T11 sequence: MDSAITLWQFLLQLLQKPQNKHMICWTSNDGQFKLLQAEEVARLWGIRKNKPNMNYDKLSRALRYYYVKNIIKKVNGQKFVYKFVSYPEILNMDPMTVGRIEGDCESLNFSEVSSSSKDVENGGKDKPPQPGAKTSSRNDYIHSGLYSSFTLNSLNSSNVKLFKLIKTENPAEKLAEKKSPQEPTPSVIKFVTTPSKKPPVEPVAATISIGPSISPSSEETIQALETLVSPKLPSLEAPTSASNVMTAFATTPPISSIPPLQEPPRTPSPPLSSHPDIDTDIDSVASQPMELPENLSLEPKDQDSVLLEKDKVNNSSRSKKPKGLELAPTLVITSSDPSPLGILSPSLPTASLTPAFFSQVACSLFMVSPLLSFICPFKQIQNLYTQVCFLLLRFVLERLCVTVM
# Procedure, shortened: as §1
sequence,measurement,setting,value
GCATGC,binding signal,SPIC,"1.07 fold enrichment (6-mer frequency, TF over GST control)"
ATGGGA,binding signal,SPIC,"1.05 fold enrichment (6-mer frequency, TF over GST control)"
ACCTGT,binding signal,ELK1,"1.05 fold enrichment (6-mer frequency, TF over GST control)"
same,binding signal,GABPA,"1 fold enrichment (6-mer frequency, TF over GST control)"
same,binding signal,SPI1,"1.01 fold enrichment (6-mer frequency, TF over GST control)"
same,binding signal,ELK3,"1.12 fold enrichment (6-mer frequency, TF over GST control)"
same,binding signal,SPIC,"1.06 fold enrichment (6-mer frequency, TF over GST control)"
same,binding signal,ELF4,"1.06 fold enrichment (6-mer frequency, TF over GST control)"
same,binding signal,ETV2,"1.04 fold enrichment (6-mer frequency, TF over GST control)"
same,binding signal,ETV1,"1.02 fold enrichment (6-mer frequency, TF over GST control)"
same,binding signal,ERF,"1.08 fold enrichment (6-mer frequency, TF over GST control)"
same,binding signal,ETS2,"1.04 fold enrichment (6-mer frequency, TF over GST control)"
same,binding signal,ETV7,"1.07 fold enrichment (6-mer frequency, TF over GST control)"
same,binding signal,ELF5,"1.04 fold enrichment (6-mer frequency, TF over GST control)"
same,binding signal,ETV3,"1.13 fold enrichment (6-mer frequency, TF over GST control)"
GTGCTG,binding signal,SPIC,"1.05 fold enrichment (6-mer frequency, TF over GST control)"
AGCAGA,binding signal,SPIC,"1.04 fold enrichment (6-mer frequency, TF over GST control)"
ATTGTG,binding signal,SPIC,"1.07 fold enrichment (6-mer frequency, TF over GST control)"
same,binding signal,ELF4,"1 fold enrichment (6-mer frequency, TF over GST control)"
same,binding signal,ERF,"1.06 fold enrichment (6-mer frequency, TF over GST control)"
TGCAGA,binding signal,SPIB,"1.03 fold enrichment (6-mer frequency, TF over GST control)"
same,binding signal,SPIC,"1.06 fold enrichment (6-mer frequency, TF over GST control)"
same,binding signal,ELF4,"1 fold enrichment (6-mer frequency, TF over GST control)"
TGTCAG,binding signal,SPIC,"1 fold enrichment (6-mer frequency, TF over GST control)"
same,binding signal,ELK4,"1.02 fold enrichment (6-mer frequency, TF over GST control)"
CTGTGG,binding signal,SPIC,"1.1 fold enrichment (6-mer frequency, TF over GST control)"
GGCACC,binding signal,SPIC,"1.03 fold enrichment (6-mer frequency, TF over GST control)"
AGGCAC,binding signal,SPIC,"1.03 fold enrichment (6-mer frequency, TF over GST control)"
TCAGAC,binding signal,SPIC,"1.11 fold enrichment (6-mer frequency, TF over GST control)"
